# Rows were chosen to be rich in hits. Some 2.1% of all compounds tested hit in one or more screens of this group.
# Fh CTSL1 inh – counter-screen for PFM18AAP inhibitors: inhibitors of F. hepatica cathepsin L1. recombinant F. hepatica cathepsin L1, Z-Leu-Arg-MCA fluorescence. actives 0.49% (n = 300,000). AID 1906. inhibition, % at 5.96 µM;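 active means inhibition above the mean of all tested compounds plus 3 SD, set per screening campaign, cut at about 17% in these data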
# Rin1-Abl PPI inh – human Rin1-Abl interaction inhibition. actives 0.4% (n = 360,000). inhibition, % at 7.35 µM. AID 588664. TR-FRET Rin1/Abl binding, biochemical; in the data active means inhibition above about 5%, passing the limit was not always enough
# M18AAP inhibitor – blocks P. falciparum M18 aspartyl aminopeptidase | recombinant PfM18AAP, H-Glu-NHMec fluorogenic cleavage | inhibition, % at 7.35 µM | actives 1.2% (n = 290,000);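 active means inhibition above the campaign mean inhibition over all tested compounds plus 3 SD, cut at about 28% in these data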
# Calb FLC – C. albicans growth modulation with fluconazole; actives 0.57% (n = 300,000); growth inhibition, % (test concentration not listed); C. albicans CaCi-2 (fluconazole-resistant clinical isolate) + fluconazole, Alamar Blue growth, 48 h; AID 1979;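 active means growth inhibition above about 58% in most replicates, limit read from the data, passing the limit was not always enough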;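 further: all wells also contain fluconazole at 8 µg/ml as a sub-toxic cotreatment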
# Numbers stand for hits; i = inactive; nt = not tested or not shown.
SMILES,Fh CTSL1 inh,Rin1-Abl PPI inh,M18AAP inhibitor,Calb FLC
O=C(Cn1c2ccc(F)cc2c2nc3n(c(=O)c21)CCS3)N1CCCC1,i,i,i,89
O=C(Cn1cnc2c(nnn2Cc2ccc(F)cc2)c1=O)NC1CCCC1,i,i,i,100.2
CCOC(=O)C(=NC(C)CC)NNc1ccc(Br)cc1 (centres undefined),i,i,30,i
O=C(NNC(=O)c1cc(-c2ccc(Cl)cc2)nc2ccccc12)c1csc(N2CCOCC2)n1,i,i,nt,82
CN(C(=O)c1sc2nc(N3CCCC3)c3c(c2c1N)CC(C)(C)OC3)c1ccccc1,i,i,i,i
O=C(/C=C/c1ccc(O)c(O)c1)c1ccc(S(=O)(=O)N2CCCCCC2)cc1,i,i,60,i
C#CC[N+]1(CC#Cc2ccccc2)CCCC1,i,i,i,i
O=C(Oc1c(CN2CCOCC2)cc(Cl)c2cccnc12)c1cccs1,i,i,i,101
Cc1cccc(C)c1C(O)c1ncc(-c2ccccc2Cl)[nH]1 (centres undefined),nt,i,nt,nt
CC1CCN(Cc2c(C(=O)N/N=C/c3cc(Br)ccc3O)nnn2-c2nonc2N)CC1,i,i,i,82
CCCCn1c(N)c(N(CCOC)C(=O)C2CCN(C(=O)c3ccccc3C)CC2)c(=O)[nH]c1=O,i,i,nt,i
Cc1cc(N/N=C/c2ccccc2O)c2ccccc2n1,i,i,i,i
O=C(Nc1cc2c3c(c1)C1CCCC1CN3CC1CCCC21)c1ccccc1 (centres undefined),i,i,i,89
CCN(C(=O)COC(=O)CCOc1ccc(C(C)(C)C)cc1)c1c(N)n(Cc2ccccc2)c(=O)[nH]c1=O,nt,i,nt,nt
Cc1cccc2c(-c3ccccc3)cc(=O)[nH]c12,i,i,i,i
COc1ccc(C2=CSC3=NNC4(CCCCC4)NN23)cc1,i,i,i,112
Cc1cc(=S)[nH]c2c(C)cccc12,i,i,33.1,i
COc1ccc(C(=O)On2c(-c3ccc(Br)cc3)nc3ccccc3c2=O)cc1,i,i,i,104.0
COc1ccc(CNC(=O)c2nccnc2CO)cc1,nt,i,i,i
Cc1[nH]n(-c2ccccc2)c(=O)c1C(C[N+](=O)[O-])c1ccc(Cl)cc1 (centres undefined),i,i,28.5,i
O=S(Cc1ccccc1)Cc1ccccc1,nt,i,nt,nt
O=C(COc1cccc2ccccc12)NNC(=O)Nc1ccccc1,i,i,i,i
Cc1nc(N2CCCC2)c2nnn(Cc3ccccc3Cl)c2n1,18,i,i,i
COc1ccc(C)cc1NC(=O)C(Sc1nnnn1C)c1ccccc1 (centres undefined),i,i,i,95
CCN(c1ccccc1)S(=O)(=O)c1ccc(C(=O)NCc2ccco2)cc1,nt,i,nt,nt
SMILES,Fh CTSL1 inh,Rin1-Abl PPI inh,M18AAP inhibitor,Calb FLC
CCCCC[C@H]1CN(Cc2ccc(OC)cc2)C(=O)[C@@H]1CC(=O)NCc1ccccc1,i,i,i,i
COc1ccc(/C=C/C(=O)c2ccc(NC(=O)c3cccs3)cc2)cc1OC,i,i,i,i
Cc1[nH][nH]c(=O)c1C(c1ccc(Cl)cc1)c1c(C)[nH][nH]c1=O,i,i,i,i
COc1ccc(N2C(=O)C(Cl)=C(Nc3ccccc3O)C2=O)cc1,50,i,29,i
COC(=O)c1ccc(=O)c2nc3/c(=C/O)c(O)cc(=O)c3[nH]c12,i,38,i,nt
O=C1Nc2ccc(Cl)cc2/C1=C/C1CC=CCC1 (centres undefined),47,i,i,i
Nc1ccc(C(=O)N/N=C\c2ccc(OC(=O)c3ccccc3Cl)cc2)cc1,i,i,i,79
COc1cc(NC(=S)N2CCN(S(=O)(=O)c3ccc(F)cc3)CC2)cc(OC)c1,nt,i,i,i
C/C(=N\NC(=O)c1c(C)nc2ccccn12)c1ccc(O)cc1O,i,i,29,i
Cc1cc(N/N=C2\CC(C)CC(C)(C)C2)nc2ccccc12 (centres undefined),i,i,i,87
O=C1/C(=C\c2ccc(O)c(O)c2)SC(=S)N1Cc1ccccc1,nt,i,47.6,i
O=C(Nn1cnnc1)c1cc2c(s1)CCCC2,i,i,32,i
COc1cccc(C(C(=O)NC2CCCC2)N(C(=O)c2ccco2)c2ccc(-n3cnnn3)c(C)c2)c1OC (centres undefined),i,i,i,92
O=C(NCc1cccs1)C(=O)c1cn(CC(=O)N2CCOCC2)c2ccccc12,i,i,i,i
COc1ccccc1C1C(C#N)=C(N)Oc2cc(C)n(CCCn3ccnc3)c(=O)c21 (centres undefined),i,i,i,i
CCc1cccc(NC(=O)CCCN2C(=O)NC(C)(C)C2=O)c1,nt,i,nt,nt
Cc1[nH]n(-c2ccccc2)c(=S)c1C=Nc1cccc([N+](=O)[O-])c1,i,i,50,i
COc1ccc(Cc2nnc(N/N=C/c3ccc(O)cc3)[nH]c2=O)cc1OC,i,i,i,i
O=C(O)C1Nc2c(O)cc(Cl)c([N+](=O)[O-])c2C2C=CCC12 (centres undefined),i,14,i,i
COc1ccc(C(=O)NC(C)c2csc(C)n2)cc1OC1CCN(C(C)=O)CC1 (centres undefined),i,i,i,i
Cn1c(=O)[nH]c(=O)c2c1nc(Br)n2Cc1ccc(Cl)cc1,nt,i,nt,nt
CC1=Nc2ccccc2/C1=C\c1nc(-c2ccccc2)oc1O,17,i,i,i
CC(C)C[C@H](NC(=O)OC(C)(C)C)C(=O)N[C@@H](CO)[C@H](O)[C@@H]1C[C@@H]1C(=O)NC1CC1,19.7,i,i,i
O=C1CC(CC(=O)N/N=C/c2ccccc2[N+](=O)[O-])=NN1,18,i,i,i
O=C1c2ccccc2C(=O)N1CCC(c1ccc(F)cc1)c1ccco1 (centres undefined),18,i,i,i
SMILES,Fh CTSL1 inh,Rin1-Abl PPI inh,M18AAP inhibitor,Calb FLC
CCOc1ccccc1-n1c(SCC(=O)N2CCCc3ccccc32)nnc1-c1cccnc1,i,i,i,i
COc1cc(OC)cc(-c2c(-c3cccs3)c3cc(-c4ccc(CN5CCOCC5)cc4)ccc3n2C)c1,nt,i,nt,nt
COC(=O)CCCCCCCCCC[N+]1(C)CCCCC1,i,i,i,i
CC(C)[C@H](NC(=O)[C@H](CCCN=C(N)N)NC(=O)NC(Cc1ccccc1)C(=O)O)C(=O)NC(C=O)CCCN=C(N)N (some centres undefined),112,i,i,nt
Cc1ccc(S(=O)(=O)N2CCCC2CNC(=O)C(=O)NC2CC2)cc1 (centres undefined),i,i,nt,i
CCC(CO)NC(=O)c1ccccc1C(F)(F)F (centres undefined),i,i,i,i
Cc1ccc(NC(=O)C2CCN(S(=O)(=O)c3ccc4c(c3)NC(=O)C(C)S4)CC2)cc1Cl (centres undefined),i,i,i,i
O=C1c2ccccc2NC(c2ccc(-c3ccc(Br)cc3)o2)N1O (centres undefined),i,i,i,102
Cc1c(O)ccc2c(CN(C)Cc3ccccc3)cc(=O)oc12,i,i,i,i

# Screening data as filed in PubChem.
